Results as given in PubChem BioAssay (NCI).
This is part of a sample that, as a whole, favours compounds with a hit. Of some 79,000 tested, about 15% had one in any assay. A number with no mark means an inactive call. Active and inactive are the calls of the source. Rule as the data show it: active = growth inhibition above about 70%; inactive = the rest.

assay: NCI Yeast Anticancer Drug Screen. Data for the sgs1 mgt1 strain (AID 161);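 also: 0% = growth of cultures given vehicle only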; settings: S. cerevisiae sgs1 mgt1 strain, at 5.0 µM (retest, dose inferred, filed as 0.5), active compounds read high
Procedure, shortened: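 This yeast growth screen uses a strain with defined DNA-repair lesions; compound-treated growth is compared with vehicle-treated growth.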

For `Cc1ccc(O)c(C(c2cc(C)ccc2O)c2ccccc2Cl)c1`, the growth inhibition was 91% (active).
For `O=c1ssc(=Nc2ccc(Cl)cc2)n1-c1ccc(Cl)cc1`, the growth inhibition was 95% (active).

Point of comparison: `CC(=O)Oc1ccc(Cl)cc1Cc1cc(Cl)ccc1OC(C)=O`, growth inhibition 7%. Against it:
- CC(=O)OC1CCC2(C)C(CCC3C4=CCC(C5COC(=O)C5)C4(C)CCC32)C1 (stereo unspecified) — lower, -5%
- CCN(CC)CCCC(C)Nc1cc(F)cc2cccnc12 (stereo unspecified) — higher, 28%
- CC1CN(CCCN2c3ccccc3Sc3ccc(Cl)cc32)C(C)(C)C1 (stereo unspecified) — higher, 17%
- O=S(=O)(O)c1ccc2c(c1)C1C(C3C2C2(Cl)C(Cl)=C(Cl)C3(Cl)C2(Cl)Cl)C2(Cl)C(Cl)=C(Cl)C1(Cl)C2(Cl)Cl (stereo unspecified) — lower, -19%
- OC(CN1CCC(c2ccccc2)CC1)c1ccc(Br)cc1 (stereo unspecified) — higher, 66%
- CCOC(=O)/C(C#N)=C\c1cccc2ccccc12 — lower, 5%
- COc1ccc2c(c1)CCC(N1CCCC(O)C1)C2 (stereo unspecified) — higher, 12%
- COc1cccc(N2CCN(CC(O)COc3cc4c(c5c3CCCC5)CCCC4)CC2)c1 (stereo unspecified) — higher, 34%
- CC(O)c1c2c(cc3c1CC1(C3)Cc3cc4c(c(C(C)O)c3C1)CCC4)CCC2 (stereo unspecified) — lower, -34%
- O=c1c2ccccc2nc(-c2ccccc2)n1NC(=S)Nc1ccc(Cl)cc1[N+](=O)[O-] — lower, 4%
- O=C(CCCN1CCc2[nH]c3cc(F)ccc3c2C1)c1ccc(F)cc1 — lower, -7%
- OC(C(=Nc1ccccc1)c1ccccc1)c1ccccc1 (stereo unspecified) — lower, 1%
- N#CC1CCCC(Cc2ccccc2)(c2ccccc2)C1=O (stereo unspecified) — lower, -2%
